An excerpt weighted towards active compounds, which were near 3.2% of everything screened.
MsrA act – bovine methionine sulfoxide reductase A activation. purified bovine MsrA, absorbance read-out. activation, % at 10.6 µM. 360,000 tested, 0.3% active. AID 602163; in the data active = activation above about 7.5%;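 note: 0% = vehicle and 100% = reference activator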
rCAG RNA binder – molecules binding r(CAG) RNA repeats; r(CAG) RNA repeat, TO-PRO-1 dye displacement fluorescence; AID 651821; inhibition, % at 3 µM; 370,000 tested, 1.3% active;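 active = inhibition above the plate cutoff, the mean of all test compounds on that plate plus 3 SD, cut at about 35% in these data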;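 note: 0% = DMSO alone and 100% = 100 µM mitoxantrone as full dye displacement; higher means more dye released from RNA so lower well fluorescence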
MsrA inhibitor – inhibits bovine methionine sulfoxide reductase A. purified bovine MsrA, absorbance read-out. inhibition, % at 15.5 µM. 360,000 tested, 0.75% active. AID 651718; in the data active = inhibition above about 4.5%;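 note: 0% = vehicle wells with enzyme and 100% = reference inhibitor wells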
NadD block – NadD (S. aureus) enzyme inhibition; purified NadD enzyme, colorimetric absorbance read-out; inhibition, % at 20 µM; 360,000 tested, 0.78% active; AID 602399; in the data active = inhibition above about 26%
DAGLB inh – diacylglycerol lipase beta (human) inhibition; Q8NCG7; HEK293T DAGLB membrane lysate, EnzChek fluorogenic substrate; inhibition, % at 5.17 µM; 340,000 tested, 0.059% active; AID 504411; in the data active = inhibition above about 34%;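 note: 0% = enzyme with vehicle and 100% = wells lacking enzyme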
DSG3 Ab inh – human desmoglein-3 autoantibody binding inhibition; 310,000 tested, 0.48% active; AID 588358; binding (percent of control), % at 10 µM; DSG3-coupled beads, scFv-anti-DSG3-GFP binding, flow cytometry; stronger effect = lower value;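 active = binding more than 3 SD below its plate's average and above zero; inconclusive = below that plate limit but binding exactly zero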;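 note: hits lower antibody fragment binding to DSG3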
Target sequence (P32926 whole entry, looked up, the tested form may be a part): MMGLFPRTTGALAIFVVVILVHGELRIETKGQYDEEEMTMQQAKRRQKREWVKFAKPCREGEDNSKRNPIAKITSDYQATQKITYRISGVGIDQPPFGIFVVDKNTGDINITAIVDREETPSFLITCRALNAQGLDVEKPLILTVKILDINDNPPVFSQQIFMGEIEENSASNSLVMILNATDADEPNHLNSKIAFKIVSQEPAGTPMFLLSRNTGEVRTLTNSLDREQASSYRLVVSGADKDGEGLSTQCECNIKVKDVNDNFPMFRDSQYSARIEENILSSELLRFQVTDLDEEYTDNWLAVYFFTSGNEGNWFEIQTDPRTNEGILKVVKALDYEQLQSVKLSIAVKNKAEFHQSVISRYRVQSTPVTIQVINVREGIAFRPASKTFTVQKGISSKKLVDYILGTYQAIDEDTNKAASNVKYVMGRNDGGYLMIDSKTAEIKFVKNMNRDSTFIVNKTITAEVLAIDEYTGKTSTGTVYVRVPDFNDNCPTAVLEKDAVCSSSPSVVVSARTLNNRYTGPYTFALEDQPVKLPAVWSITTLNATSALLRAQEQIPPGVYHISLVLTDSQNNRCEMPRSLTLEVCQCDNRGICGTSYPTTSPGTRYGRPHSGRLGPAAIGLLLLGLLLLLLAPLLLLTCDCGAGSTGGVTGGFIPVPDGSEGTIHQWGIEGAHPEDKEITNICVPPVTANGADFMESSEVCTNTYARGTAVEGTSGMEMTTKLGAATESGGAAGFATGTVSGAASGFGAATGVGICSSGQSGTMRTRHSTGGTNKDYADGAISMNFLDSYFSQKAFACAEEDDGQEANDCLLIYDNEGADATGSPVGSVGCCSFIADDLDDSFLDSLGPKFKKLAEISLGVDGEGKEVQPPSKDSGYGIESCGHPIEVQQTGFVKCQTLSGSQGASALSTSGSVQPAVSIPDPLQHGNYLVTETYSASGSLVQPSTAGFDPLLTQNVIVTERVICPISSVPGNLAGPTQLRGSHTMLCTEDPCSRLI
rCAG bind conf – r(CAG) RNA repeat binding, confirmation; shares compounds with rCAG RNA binder; TO-PRO-1 dye displacement fluorescence; inhibition, % at 3 µM; 4,300 tested, 70% active;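 active = inhibition above a per-plate cutoff, the mean inhibition of sample wells plus 3 SD, cut at about 35% in these data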;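 note: loss of TO-PRO-1 fluorescence as compound displaces dye from 1x1 AA loop RNA; 0% = DMSO only wells and 100% = 100 µM mitoxantrone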
DNA CAG counter – disrupts DNA CAG TO-PRO-1 complex, flagging rCAG hits; d(CAG) DNA oligo TO-PRO-1 dye displacement, fluorescence; 4,300 tested, 94% active; AID 652068; inhibition, % at 3 µM; shares compounds with rCAG RNA binder;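 active = inhibition above its plate's cutoff, the mean test-well inhibition plus 3 SD, cut at about 4.8% in these data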;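 note: 0% = DNA dye mix with DMSO and 100% = 100 µM mitoxantrone; hits displace the dye from DNA and so lower well fluorescence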
DNA CAG DR – DNA CAG dye complex inhibition, dose response counter-screen | shares compounds with rCAG RNA binder | DNA CAG/GTC duplex TO-PRO-1 dye displacement fluorescence | IC50, µM | 250 tested, 20% active; in the data active = IC50 below about 10 µM
An asterisk follows results filed as active; ? = inconclusive; nt = no result given.

SMILES	MsrA act	rCAG RNA binder	MsrA inhibitor	NadD block	DAGLB inh	DSG3 Ab inh	rCAG bind conf	DNA CAG counter	others
C=CCNc1nc(N)c(C(=C(C#N)C#N)c2ccc(Br)cc2)s1	-6.1	38.1*	-0.5	8.0	-1.0	103.7	22.2	10.3*
CCn1c2ccccc2c2cc(NC(=O)COC(=O)c3ccc(C)cc3)ccc21	nt	3.5	nt	nt	nt	nt	nt	nt
COc1ccc(C(NC(=O)C2CCN(Cc3ccc(Oc4ccccc4)cc3)CC2)c2ccccn2)cc1 (stereo unspecified)	-1.8	2.0	0.7	-2.3	nt	nt	nt	nt
COC(=O)N/N=C/c1cc(OC)c(O)c([N+](=O)[O-])c1	-6.0	0.1	1.9	-1.2	0.0	97.0	nt	nt
CC1(C(=O)NS(=O)(=O)c2ccc3c(c2)CCO3)CCN1C(=O)C1(c2ccc(Cl)cc2)CC1 (stereo unspecified)	0.5	22.7	0.3	0.8	nt	nt	nt	nt
COc1cc(Cl)c(C)cc1NC(=O)c1ccc2c(SCC(=O)O)c3c(nc2c1)CCCC3	-4.7	14.7	1.0	12.4	3.0	98.6	nt	nt
CCOC(=O)CC[C@@H]1CC[C@]2(CCCN(C(=O)c3ccc4ccccc4n3)C2)O1	nt	-1.1	nt	nt	nt	nt	nt	nt
COc1cc(/C=C2/C(=O)c3cccc([N+](=O)[O-])c3C2=O)c(Br)cc1O	-8.2	59.8*	3.2	11.5	18.1	118.7	89.2*	62.0*
COC(=O)C1CN(Cc2cn(CCOC(C)=O)nn2)CCS(=O)(=O)N1Cc1ccc(C)cc1 (stereo unspecified)	nt	0.5	nt	nt	nt	nt	nt	nt
CS(=O)(=O)Nc1cccc(NC(=O)C2Cc3c(-c4cccc(F)c4)ccnc3O2)c1 (stereo unspecified)	-1.0	4.6	-1.8	-1.8	nt	nt	nt	nt
COC(=O)C[C@H]1CC[C@H]2[C@H](COc3ccc(NC(=O)Nc4ccccc4F)cc3C(=O)N2C)O1	nt	2.0	nt	nt	nt	nt	nt	nt
Cc1cc(-n2c(=S)sc3c(=O)n(-c4ccc(F)cc4)c(SCC(=O)O)nc32)ccc1Cl	-4.3	48.4*	3.5	-2.5	5.6	92.9	38.1*	11.9*
CCC(C(=O)Nc1ccc(C(=O)Nc2ccccc2C(=O)O)cc1)c1ccccc1 (stereo unspecified)	-6.8	74.6*	1.0	-3.3	2.8	117.5	67.3*	27.1*
CN1CCC(N2CCN(C3CN(Cc4ccc(F)cc4)S(=O)(=O)C3)CC2)CC1 (stereo unspecified)	-2.1	3.4	1.7	-4.4	nt	nt	nt	nt
CCOC(=O)Cc1nc(N2CCN(CCN)CC2)c2c(C)c(C(=O)OCC)sc2n1	nt	1.1	nt	nt	nt	nt	nt	nt
Cc1ccccc1CN1CCCCC(NC(=O)Nc2cccc(F)c2)C1=O (stereo unspecified)	nt	5.0	nt	nt	nt	nt	nt	nt
COc1cccc(CCNS(=O)(=O)c2c(C)n[nH]c2C)c1	nt	1.8	nt	nt	nt	nt	nt	nt
O=C(O)c1cc(S(=O)(=O)N2CCN(C(c3ccccc3)c3ccccc3)CC2)ccc1Cl	-2.5	54.9*	-0.5	3.6	8.9	100.0	49.4*	17.4*
COCc1cc(C)nc(OCC(=O)N/N=C/c2ccc(O)cc2)c1C#N	-1.7	1.2	0.1	0.0	0.6	105.2	nt	nt
CCCCN1Cc2c(nc3cc(-c4ccco4)[nH]n3c2=O)C1=O	-2.8	66.2*	0.9	2.0	2.5	110.2	9.4	2.3
Cc1ccc(CNC(=O)c2ccc3c(=O)[nH]c4c(C(=O)NCC5CCCO5)sc(=S)n4c3c2)cc1 (stereo unspecified)	-0.8	61.0*	1.1	21.2	7.0	nt	91.6*	74.0*
CCC(C(=O)Nc1ccc(C(=O)O)cc1NC(=O)C(CC)c1ccccc1)c1ccccc1 (stereo unspecified)	-3.1	63.3*	0.8	3.8	3.5	112.3	56.9*	22.8*
Cc1nn(-c2ccccc2)c2sc(-c3n[nH]c(=S)o3)cc12	-10.8	65.2*	3.0	2.4	8.3	104.8	32.1	8.0*
CSCC[C@H](NC(=O)Cc1c(C)c2cc3c(C)c(C)oc3cc2oc1=O)C(=O)N[C@@H](C(=O)O)c1ccccc1	-0.8	40.4*	1.2	1.3	nt	nt	46.7*	13.6*
COc1ccc(-c2ccc(C(=O)Nc3cccc(C(F)(F)F)c3)c3occc23)c(C)c1	-1.9	5.7	1.0	-1.1	nt	nt	nt	nt
SMILES	MsrA act	rCAG RNA binder	MsrA inhibitor	NadD block	DAGLB inh	DSG3 Ab inh	rCAG bind conf	DNA CAG counter	others
CC(Nc1nc(-c2cccnc2)nc2ccccc12)c1ccc(F)cc1 (stereo unspecified)	-2.9	-0.2	1.3	-0.8	2.2	115.7	nt	nt
CC(=O)Oc1c(C)c(OC(C)=O)c2c(c1C(C)=O)OC1CC(=O)C(C(C)=O)=C(O)C21C (stereo unspecified)	-8.3	8.8	1.1	-1.0	-4.0	94.4	nt	nt
NS(=O)(=O)c1ccc2nc(NC(=O)Nc3ccccc3F)sc2c1	-5.6	1.7	0.2	-5.6	0.2	96.2	nt	nt
COC(=O)c1c[nH]n2c(=O)c(Cl)c(C)nc12	-4.0	1.3	1.0	-7.0	-3.3	129.3	nt	nt
Cc1noc(NS(=O)(=O)c2ccc(NC(=O)c3nn(-c4ccccc4)ccc3=O)cc2)c1C	-7.4	35.5*	3.2	-6.0	1.6	101.3	20.8	5.7*
CCOC(=O)C1=C(C)N=c2s/c(=C/c3cccc(OCC(=O)O)c3)c(=O)n2C1c1ccc(F)cc1 (stereo unspecified)	nt	71.5*	1.6	nt	nt	nt	75.6*	38.0*
CC1CCCN(CC(=O)Nc2ccc(S(=O)(=O)N3C(C)CCCC3C)cc2)C1 (stereo unspecified)	-1.4	-1.3	-0.2	-2.0	-2.0	109.4	nt	nt
COc1cccc2sc(Nc3nnc(-c4ccc(F)cc4)o3)nc12	-1.2	62.4*	1.8	27.9	9.0	102.1	72.1*	28.4*	DNA CAG DR=>29.9
C/C(=N\Nc1c(Cl)c(Cl)nc(C(=O)O)c1Cl)c1ccc(O)cc1	-6.6	39.5*	2.6	-6.0	0.5	102.4	9.5	4.5*
COc1ccccc1C(=O)NCC(c1ccco1)N1CCc2ccccc21 (stereo unspecified)	-3.8	-2.1	-0.6	-1.5	-0.7	97.2	nt	nt
COc1cccc(/C=C/c2[nH]c(=O)[nH]c(=O)c2[N+](=O)[O-])c1O	-3.2	9.9	3.3	-6.3	7.1	86.4	nt	nt
COc1ccc2c(c1)-c1c(sn(-c3ccc(OC)c(OC)c3)c1=S)C(C)(C)N2	-3.9	-0.3	-1.4	8.8	5.7	100.1	nt	nt
CN(Cc1ccccc1)C(=O)OCc1cn(Cc2cc(F)ccc2F)nn1	nt	-1.1	nt	nt	nt	nt	nt	nt
COc1ccc(/C=C/C(=O)NC(=S)Nc2ccc(S(=O)(=O)Nc3ccc(OC)nn3)cc2)cc1	-5.9	69.8*	4.1	24.7	14.0	102.5	66.1*	32.5*
CCC(=O)N1CCc2cc(Br)c(S(=O)(=O)N3CCCC(C(=O)NC(C)(C)C)C3)cc21 (stereo unspecified)	nt	6.2	nt	nt	nt	nt	nt	nt
CCCSc1nc(C)c(-c2csc(C(C#N)=C3CCCC3)n2)cc1C#N	-0.5	43.9*	0.3	21.7	0.3	110.5	37.5*	25.2*
Cc1ccccc1S(=O)(=O)Nc1ncnc2scc(-c3ccccc3)c12	-2.1	54.5*	0.0	-3.5	8.3	102.2	50.4*	16.4*
CCc1ccc(N=C2NC(=O)/C(=C/c3ccc(OCC(=O)O)c(OC)c3)S2)cc1	-6.5	42.4*	3.0	8.6	3.7	109.5	39.1*	11.9*

High-throughput results from PubChem BioAssay.
